An excerpt weighted towards active compounds, which were near 3.4% of everything screened.
Shn3 inh set2: reduces Shn3 3'UTR luciferase signal in osteoblasts; Clone20 osteoblast Shn3 3'UTR firefly luciferase, 24 h; inhibition, % at 12.5 µM; 360,000 tested, 0.52% active;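 active = mean inhibition of at least 75% with every replicate also reaching 75%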;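 note: 0% = median of neutral control wells and 100% = pilot-screen positive control compound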
MITF TRPM1 inh: MITF TRPM1 promoter inhibition in SK-MEL-5 cells; AID 488899; 330,000 tested, 0.83% active; inhibition, % at 12.5 µM; SK-MEL-5 TRPM1 promoter luciferase, 24 h;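 active = mean inhibition across replicates of 60% or more, whatever share of single replicates reaches that level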
TROY NFkB inh: blocks TROY-dependent signaling in reporter cells | Q293 LMP1-TROYcd NF-kB luciferase reporter, 4 h | inhibition, % at 10 µM | 360,000 tested, 0.98% active;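 active = compounds whose plate-normalised and pattern-corrected inhibition of the luciferase reporter signal at the single screening dose is 50% or more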
LMP1 NFkB inh: Epstein-Barr LMP1 NF-kappaB reporter inhibition. AID 504558. LMP1-induced NF-kappaB luciferase reporter cells, luminescence. 350,000 tested, 0.69% active. inhibition, % at 12.5 µM; in the data active = inhibition above about 41%;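 note: 0% = neutral control wells and 100% = reference inhibitor control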
TWEAK-Fn14 inh: inhibitors of TWEAK-Fn14 interaction signaling; TWEAK-stimulated Fn14 reporter cells, luciferase luminescence, 8 h; inhibition, % at 10 µM; 360,000 tested, 2% active; in the data active = inhibition above about 50%
HIF-2a block: blocks HIF-2a reporter activity. inhibition, % at 18.8 µM. 786-0 RCC cells HIF-2a reporter, luciferase luminescence, overnight. AID 624352. 360,000 tested, 0.72% active;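 active = inhibition of the luminescence signal of 40% or more relative to plate controls, in a single-dose primary screen at 18.75 µM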
The depositor's hits bear a star; nt = no result shown.

SMILES	Shn3 inh set2	MITF TRPM1 inh	TROY NFkB inh	LMP1 NFkB inh	TWEAK-Fn14 inh	HIF-2a block
COc1ccc(Sc2ccc(/C=C3\C(=O)NN(c4ccccc4)C3=O)o2)cc1	58	7	17	0	93*	2
CCN(CC)c1ccc(N2C(=O)CSC2=S)cc1	6	8	-10	-9	72*	9
COc1ccc(NC(=O)CN(C)C(=O)CCCN2C(=O)c3cccc4cccc(c34)C2=O)cc1	3	-11	-9	-7	-24	-46
NCCCN1CCOCC1	-16	-2	4	6	5	1
O=C(O)c1ccccc1C(=O)Nc1ccccc1	-8	3	1	-3	3	1
O=c1oc2c(O)c(O)cc3c(=O)oc4c(O)c(O)cc1c4c23	-44	2	15	-3	88*	16
Oc1ccccc1C=NN1CCCCCC1	-61	-62	-52	-11	-33	-205
Cn1c(NCCN2CCOCC2)nc2c1c(=O)n(Cc1cccc(Cl)c1)c(=O)n2C	-14	5	nt	-1	80*	10
CC1(C)CC(=O)c2cc(C(=O)NCc3ccco3)c(=O)n(-c3ccccc3)c2C1	5	-6	nt	12	83*	5
COc1cc(Cl)c(C)cc1NC(=O)c1ccccc1NC(=O)CN1CCN(C(C)=O)CC1	-6	nt	14	1	-2	0
O=C(N/N=C/c1ccc(O)c2ncccc12)c1cccc(Br)c1	91*	65*	15	-10	17	0
Fc1ccc2[nH]c3c(N4CCN(c5ccccc5)CC4)ncnc3c2c1	89*	33	76*	50*	102*	-13
OC[C@@H]1CN(Cc2cccnc2)C[C@H](n2cnc3c(N4CCCC4)ncnc32)O1	-1	nt	4	nt	4	11
COc1ccc(C2c3ccc(O)cc3Oc3ncn(Cc4ccco4)c(=N)c32)cc1OC (stereo unspecified)	-4	-4	-1	0	-4	20
COc1cccc2c(C)cc(N3CCCCCC3)nc12	19	1	2	32	-6	17
N#Cc1ccc(C(=O)Nc2nnc(-c3cccs3)o2)cc1	-9	-3	-26	16	13	-84
Cc1nc(N2CCN(Cc3ccccc3)CC2)nc2c1CCC2	5	-5	12	0	60*	10
COc1cc2cncc(Cc3ccc(Cl)cc3)c2cc1OC	45	-27	58*	26	75*	9
CCn1c(SCC(=O)Nc2nc(-c3ccc(C)cc3)cs2)nnc1-c1ccccc1	-14	5	41	5	31	-39
O=C(CC(Nc1ccccc1Cl)C(=O)OCC(=O)c1cccs1)c1ccccc1 (stereo unspecified)	-21	17	71*	-24	70*	-85
CC1CCc2c(sc(NC(=O)CSc3nc(N)cc(=O)[nH]3)c2C(N)=O)C1 (stereo unspecified)	21	13	53*	6	67*	10
C/C(=N\NC(=O)COc1ccccc1-c1ccccc1)c1cccnc1	-7	-2	30	2	8	7
CC1(C(=O)NCc2ccccc2)CCC(=O)N1CCOc1ccccc1 (stereo unspecified)	11	nt	9	nt	-18	9
Cc1cc(NCC2CCCCC2)nc2ccccc12	1	-59	-58	-13	-4	-126
O=C(Nc1cccc(S(=O)(=O)N2CCCCCC2)c1)c1ccc(Cl)nc1	39	-3	28	6	42	9
CC(=O)N(C)c1ccc(N=Nc2c(C)[nH]n(-c3ccccc3)c2=O)cc1	2	2	-5	0	26	-20
Cc1cc2nc(-c3ccc[nH]c3=O)n(Cc3ccc(F)cc3)c2cc1C	-1	-7	-32	-7	-9	-60
CC(C)(C)C#CCn1c(/C=[N+](\[O-])C2CCCCC2)nc2ccccc21	31	-2	-57	6	-13	-36
